# Results taken from PubChem BioAssay.
# Several values for one entry are separate records, joined by “and”; a condition that tells them apart may be missing. Identical values can stand only once. Inconclusive results are not listed. Activity calls are given as the source filed them.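 How the source made its calls, unless noted: active means normalized viability below 100% at a tested concentration; inactive means the rest.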
# Legend:
# [1] = growth inhibition of DIPG glioma cells, dose response, cell-based, SU-DIPG-XIII, MIPE4.0, CellTiter-Glo, qHTS (AID 1347061; cut-off not given, nearly all actives have AC50 up to about 37 µM;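 further: cells exposed to compound for 48 hours before readout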); details: SU-DIPG-XIII viability, CellTiter-Glo ATP luminescence
# [2] = growth inhibition of DIPG glioma cells, dose response, cell-based, SU-DIPG-IV, MIPE4.0, CellTiter-Glo, qHTS (AID 1347063; cut-off not given, nearly all actives have AC50 up to about 30 µM;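 further: compound exposure lasted 48 hours before the viability readout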); details: SU-DIPG-IV viability, CellTiter-Glo ATP luminescence
# [3] = SU-DIPG-VI glioma cell viability, MIPE4.0 library, CellTiter-Glo luminescence, qHTS (AID 1347066; cut-off not given, nearly all actives have AC50 up to about 30 µM;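 further: cells exposed to compound for 48 hours before readout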); details: CellTiter-Glo ATP luminescence
# [4] = sensitizers of A549 cells to miR-34 induction, primary screen, imaging, A549 dox-inducible miR-34, nuclei and caspase counts (AID 1347080;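 active means compounds whose cell count with miR-34 switched on is under 0.7 times the count with it off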); details: A549 miR-34 inducible, Hoechst nuclei count, 48 h
# [5] = modifiers of HSF1 nuclear foci, imaging, Selleck Cancer Library (AID 1347162; in the data active means plate-normalised HSF1 focus index below about 0.46); details: human cells, at 10 µM; SSMD: measured here: HSF1 foci SSMD mean; cell count: measured here: cell number; plate-normalised HSF1 focus index: stronger effect = lower value
# [6] = survival rescue of mitochondrial mutant cells in low glucose, primary screen, MELAS cybrids, Rieske KO mouse fibroblasts, CellTiter-Glo (AID 1508586;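 active means mean z-score across replicates of 1.96 or higher in either the MELAS or the Rieske mutant cell line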;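 further: z relative to plate mean and SD of compound and empty wells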)
# [7] = LFS_MB_P medulloblastoma growth inhibition, cell-based, chromothripsis tumors, cisplatin or BGB combos (AID 1671449; in the data active means inhibition above about 80%;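 further: cells exposed for 96 hours; 0% = vehicle DMSO and 100% = killing by high DMSO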); details: LFS_MB_P medulloblastoma cells
# [8] = HDN33 neuroblastoma growth inhibition, cell-based, chromothripsis tumors, cisplatin or BGB combos (AID 1671450; in the data active means inhibition above about 80%;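 further: cells exposed to compound for four days; 0% = vehicle DMSO and 100% = cell killing by high DMSO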); details: HDN33 neuroblastoma cells, stronger effect = higher value
# [9] = ICB984 medulloblastoma cell growth inhibition, synergistic combos for chromothripsis tumors, cisplatin or BGB combos (AID 1671451; call rule not given here;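 further: cells exposed for 96 hours before readout; 0% = vehicle DMSO and 100% = killing by high DMSO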); details: ICB984 medulloblastoma cells, drug combinations, stronger effect = higher value
# [10] = HTB85 osteosarcoma cell growth inhibition, synergistic combos for chromothripsis tumors, BGB or cisplatin IC20 combos (AID 1671453; in the data active means inhibition above about 80%;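 further: cells exposed for 96 hours before readout; 0% = vehicle DMSO and 100% = high DMSO killing control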); details: HTB85 osteosarcoma cells, drug combinations, stronger effect = higher value
# [11] = MDA-MB-436 breast carcinoma cell growth inhibition, synergistic combos for chromothripsis tumors, BGB or cisplatin combos (AID 1671458; call rule not given here;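 further: cells exposed for 96 hours; 0% = vehicle DMSO and 100% = killing by high DMSO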); details: MDA-MB-436 breast carcinoma growth inhibition, drug combinations, stronger effect = higher value
# [12] = growth inhibition of BT084 medulloblastoma cells, cell-based, ICGC_MB145, cisplatin and BGB IC40 combos (AID 1671461; in the data active means inhibition above about 80%;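 further: cells exposed to drugs for 96 hours; 0% = vehicle DMSO and 100% = high DMSO full killing control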); details: drug combinations, stronger effect = higher value
# [13] = growth inhibition of RCMB18 medulloblastoma cells, cell-based, cisplatin and BGB IC40 combos (AID 1671462; in the data active means inhibition above about 80%;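 further: cells exposed to compound for four days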); details: stronger effect = higher value
# [14] = growth inhibition of CRL1545 osteosarcoma cells, cell-based, cisplatin and BGB IC20 combos (AID 1671464; in the data active means inhibition above about 80%;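 further: cells exposed to compound for 96 hours before readout; 0% = vehicle DMSO and 100% = high DMSO killing control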); details: stronger effect = higher value
# [15] = growth inhibition of DIPG glioma cells, dose response, cell-based, SU-DIPG-XIII, MIPE5.0, CellTiter-Glo, qHTS (AID 1347064; cut-off not given, nearly all actives have AC50 up to about 23 µM); details: SU-DIPG-XIII viability, CellTiter-Glo ATP luminescence
# [16] = viability loss in pontine glioma line – cell-based, SU-DIPG-XXV, MIPE5.0, CellTiter-Glo, qHTS, dose response (AID 1347065; cut-off not given, nearly all actives have AC50 up to about 26 µM;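 further: cells exposed to compound for 48 hours before ATP readout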); details: CellTiter-Glo ATP luminescence
# [17] = ovarian cancer cell viability with rucaparib, profiling panel, oncology-focused library, rucaparib conditional (AID 1508598); details: patient-derived ovarian cancer cells, CellTiter-Glo viability, 144 h, stronger effect = lower value
# [18] = stronger effect = lower value, cell number ratio, induced over uninduced
# [19] = measured here: relative caspase fold change +Dox/-Dox
# [20] = measured here: total cells with miR-34 induction, stronger effect = lower value
# [21] = measured here: total cells without miR-34 induction
# [22] = MELAS cybrid survival, CellTiter-Glo 48 h, stronger effect = higher value
# [23] = Rieske KO mouse fibroblast survival, CellTiter-Glo 72 h
# [24] = measured here: with BGB IC20 combination, at 0.5 µM
# [25] = measured here: with cisplatin IC20 combination, at 0.5 µM
compound,measurement,setting,value
CNCc1ccc(-c2[nH]c3cc(F)cc4c3c2CCNC4=O)cc1,outcome,[1],inactive
same,outcome,[2],inactive
same,outcome,[3],inactive
same,fold change,[4]; [18],0.956 (inactive)
same,fold change,[4]; [19],1.62
same,cell count,[4]; [20],6530
same,cell count,[4]; [21],6840
same,SSMD,[5],2.12
same,cell count,[5],7610
same,plate-normalised HSF1 focus index,[5],1.13 (inactive)
same,z-score,[6]; [22],-0.49 (inactive)
same,z-score,[6]; [23],-0.266
same,inhibition,"[7]; at 0.5 µM, stronger effect = higher value",11.2% (inactive) and -4.36% (inactive)
same,inhibition,"[7]; measured here: combination with BGB IC20, at 0.005 µM",-33.6% and -11.5%
same,inhibition,"[7]; measured here: combination with BGB IC40, at 0.005 µM",-21.8% and 22.8%
same,inhibition,"[7]; measured here: combination with BGB IC40, at 0.05 µM",-33.3% and -12.4%
same,inhibition,"[7]; measured here: combination with cisplatin, at 0.5 µM, stronger effect = higher value",-17.5% and -5.55%
same,inhibition,"[7]; measured here: combination with cisplatin, at 5 µM, stronger effect = higher value",-45.3% and -35.9%
same,inhibition,"[8]; BGB combo, at 5 µM",-25.2% and 11.9%
same,inhibition,[8]; at 0.5 µM,-14.8% (inactive) and 14.3% (inactive)
same,inhibition,"[8]; cisplatin combo, at 5 µM",-4.69% and 14.3%
same,inhibition,[8]; [24],-21.7% and 13.3%
same,inhibition,[8]; [25],-14.7% and 11.6%
same,inhibition,"[8]; single agent, at 5 µM",9.94% and 30.8%
same,inhibition,"[9]; BGB IC20 combo, at 0.005 µM",-15.3% and 7.74%
same,inhibition,"[9]; BGB IC40 combo, at 0.005 µM",-14.9% and -10.3%
same,inhibition,"[9]; BGB IC40 combo, at 0.05 µM",-15.6% and -2.1%
same,inhibition,[9]; at 0.5 µM,-18% (inactive) and -11.9% (inactive)
same,inhibition,"[9]; cisplatin combo, at 0.05 µM",-19.7% and -5.77%
same,inhibition,"[9]; cisplatin combo, at 0.5 µM",-11.2% and -6.08%
same,inhibition,"[9]; cisplatin combo, at 5 µM",-48.3% and -31.5%
same,inhibition,"[9]; measured here: 5 uM single agent, at 5 µM",4.24% and 12.5%
same,inhibition,[10]; at 0.5 µM,-0.57% (inactive) and 3.23% (inactive)
same,inhibition,"[10]; measured here: with BGB IC20, at 0.5 µM",-24.5% and -14.6%
same,inhibition,"[10]; measured here: with BGB IC20, at 5 µM",-20.2% and -0.361%
same,inhibition,"[10]; measured here: with cisplatin IC20, at 0.5 µM",6.68% and 16.2%
same,inhibition,"[10]; measured here: with cisplatin IC20, at 5 µM",-9.57% and 9.16%
same,inhibition,"[10]; single agent, at 5 µM",-2.29% and 13.1%
same,inhibition,[11]; at 0.5 µM,2.86% (inactive) and 14.9% (inactive)
same,inhibition,"[11]; measured here: BGB combination, at 0.5 µM",-19.1% and 0.063%
same,inhibition,"[11]; measured here: BGB combination, at 5 µM",-12.9% and -16%
same,inhibition,"[11]; measured here: cisplatin combination, at 0.5 µM",9.87% and 19.6%
same,inhibition,"[11]; measured here: cisplatin combination, at 5 µM",31.2% and 24.2%
same,inhibition,[12]; at 0.5 µM,-22% (inactive) and 7.71% (inactive)
same,inhibition,"[12]; cisplatin combination, at 0.5 µM",-60.7% and -23.3%
same,inhibition,"[12]; cisplatin combination, at 5 µM",-41.6% and -18%
same,inhibition,"[12]; measured here: BGB IC40 combination 0.05 uM, at 0.05 µM",24.6% and 0.2%
same,inhibition,"[12]; single agent, at 5 µM",-4.29% and -11.5%
same,inhibition,[13]; at 0.5 µM,-28.5% (inactive) and -5.9% (inactive)
same,inhibition,"[13]; cisplatin combo, at 5 µM",-30.1% and -29%
same,inhibition,"[13]; measured here: BGB IC40 combination, at 0.05 µM",-11.1% and 4.25%
same,inhibition,"[13]; measured here: combination with cisplatin, at 0.5 µM",-71.1% and 1.49%
same,inhibition,"[13]; single agent, at 5 µM",-19.5% and -1.31%
same,inhibition,[14]; at 0.5 µM,3.62% (inactive) and -10.7% (inactive)
same,inhibition,[14]; [24],-15.5% and 1.35%
same,inhibition,[14]; [25],11.8% and -18.6%
same,inhibition,"[14]; single agent, at 0.05 µM",15.8% and 33%
same,inhibition,"[14]; single agent, at 5 µM",1.41% and -6.63%
COc1ccc2cc(-c3nc(-c4ccc(S(C)=O)cc4)[nH]c3-c3ccncc3)ccc2c1 (stereo not drawn),outcome,[1],inactive
same,outcome,[15],inactive
same,AC50,[16],14.8 µM (active)
same,outcome,[3],inactive
same,fold change,[4]; [18],1.33 (inactive)
same,fold change,[4]; [19],0.892
same,cell count,[4]; [20],7650
same,cell count,[4]; [21],5750
same,SSMD,[5],4.96
same,cell count,[5],6890
same,plate-normalised HSF1 focus index,[5],1.27 (inactive)
same,z-score,[6]; [22],-0.573 (inactive)
same,z-score,[6]; [23],0.971
same,viability,"[17]; at 0.000305 µM, OCI-C5x cells, with rucaparib 10 µM, 100% = cells with rucaparib alone",108% (inactive)
same,viability,"[17]; at 0.000305 µM, OCI-C5x cells, without rucaparib",102% (inactive)
same,viability,"[17]; at 0.000305 µM, OCI-P5x cells, with rucaparib 20 µM, 100% = cells with rucaparib alone",107% (inactive)
same,viability,"[17]; at 0.000305 µM, OCI-P5x cells, without rucaparib",103% (inactive)
same,viability,"[17]; at 0.00122 µM, OCI-C5x cells, with rucaparib 10 µM, 100% = cells with rucaparib alone",95.3% (active)
same,viability,"[17]; at 0.00122 µM, OCI-C5x cells, without rucaparib",101% (inactive)
same,viability,"[17]; at 0.00122 µM, OCI-P5x cells, with rucaparib 20 µM, 100% = cells with rucaparib alone",107% (inactive)
same,viability,"[17]; at 0.00122 µM, OCI-P5x cells, without rucaparib",105% (inactive)
same,viability,"[17]; at 0.00488 µM, OCI-C5x cells, with rucaparib 10 µM, 100% = cells with rucaparib alone",106% (inactive)
same,viability,"[17]; at 0.00488 µM, OCI-C5x cells, without rucaparib",95.5% (active)
same,viability,"[17]; at 0.00488 µM, OCI-P5x cells, with rucaparib 20 µM, 100% = cells with rucaparib alone",103% (inactive)
same,viability,"[17]; at 0.00488 µM, OCI-P5x cells, without rucaparib",96.1% (active)
same,viability,"[17]; at 0.0195 µM, OCI-C5x cells, with rucaparib 10 µM, 100% = cells with rucaparib alone",96.9% (active)
same,viability,"[17]; at 0.0195 µM, OCI-C5x cells, without rucaparib",107% (inactive)
same,viability,"[17]; at 0.0195 µM, OCI-P5x cells, with rucaparib 20 µM, 100% = cells with rucaparib alone",91.1% (active)
same,viability,"[17]; at 0.0195 µM, OCI-P5x cells, without rucaparib",90.7% (active)
same,viability,"[17]; at 0.0781 µM, OCI-C5x cells, with rucaparib 10 µM, 100% = cells with rucaparib alone",104% (inactive)
same,viability,"[17]; at 0.0781 µM, OCI-C5x cells, without rucaparib",109% (inactive)
same,viability,"[17]; at 0.0781 µM, OCI-P5x cells, with rucaparib 20 µM, 100% = cells with rucaparib alone",95.6% (active)
same,viability,"[17]; at 0.0781 µM, OCI-P5x cells, without rucaparib",95.1% (active)
same,viability,"[17]; at 0.313 µM, OCI-C5x cells, with rucaparib 10 µM, 100% = cells with rucaparib alone",145% (inactive)
same,viability,"[17]; at 0.313 µM, OCI-C5x cells, without rucaparib",122% (inactive)
same,viability,"[17]; at 0.313 µM, OCI-P5x cells, with rucaparib 20 µM, 100% = cells with rucaparib alone",87.7% (active)
same,viability,"[17]; at 0.313 µM, OCI-P5x cells, without rucaparib",93.7% (active)
same,viability,"[17]; at 1.25 µM, OCI-C5x cells, with rucaparib 10 µM, 100% = cells with rucaparib alone",122% (inactive)
same,viability,"[17]; at 1.25 µM, OCI-C5x cells, without rucaparib",148% (inactive)
same,viability,"[17]; at 1.25 µM, OCI-P5x cells, with rucaparib 20 µM, 100% = cells with rucaparib alone",106% (inactive)
same,viability,"[17]; at 1.25 µM, OCI-P5x cells, without rucaparib",84% (active)
same,viability,"[17]; at 5 µM, OCI-C5x cells, with rucaparib 10 µM, 100% = cells with rucaparib alone",110% (inactive)
same,viability,"[17]; at 5 µM, OCI-C5x cells, without rucaparib",113% (inactive)
same,viability,"[17]; at 5 µM, OCI-P5x cells, with rucaparib 20 µM, 100% = cells with rucaparib alone",26.6% (active)
same,viability,"[17]; at 5 µM, OCI-P5x cells, without rucaparib",26.9% (active)
